# Measured values from PubChem BioAssay (Tox21).
# Results filed as inconclusive are left out. Activity calls are given as the source filed them. Calls follow the shape of the dose curve; as a rule, active = well fitted activation curve with a large enough effect; inconclusive = small, poorly fitted or top-dose-only effect; inactive = flat fitted curve, though single readings scatter.
# Assay: qHTS assay to identify small molecule phospholipidosis (PLD) inducers (AID 1259344)
# Details: HepG2 phospholipidosis, LipidTOX Red imaging, 24 h; series mostly up to 38.3 µM
# From the text: National Center for Advancing Translational Sciences [NCATS]
# Drug-induced Phospholipidosis (PLD) caused by cationic amphiphilic drugs is characterized by the appearance of unicentric or multicentric-lamellar bodies when viewed under electron microscope. Electron microscopy is the gold standard method for PLD detection, however, this method is time-consuming and labor intensive, making it unsuitable for evaluating a large set of compounds. A cell-based phospholipidosis assay has been developed using the LipidTox reagent in HepG2 cells and miniaturized into a 1536-well plate format. Drug induced phospholipid accumulation is stained with the LipidTox dyes in red color which then is determined using an automated high content screening system.
# HepG2 cells are dispensed at 900 cells/3 uL/well into Collagen I-coated 1536-well black-wall/clear-bottom assay plates (Greiner Bio-One, Monroe, NC) using the Multidrop Combi 8 channel dispenser (Thermo Fisher, Waltham, MA, USA). The assay plates are incubated at 37 C for 4 hours to allow the cell attachment. 3 uL of 1:500 LipidTOX Red dye is added using the dispenser, and then 23 nL compounds are added via a Wako Pintool station (Wako Automation, San Diego, CA). Amiodarone, a known PLD inducer, was used as a positive control and DMSO was used as a negative control. The assay plates were then incubated at 37 C for 24 hours.
# For fixations, 4 uL of 8% paraformaldehyde fixative solution containing 10 ug/mL Hoechst 33342 in Dulbecco's phosphate-buffered saline (DPBS) is added using a Kalypsys washer/dispenser (Kalypsys, San Diego, CA, USA). After incubation at room temperature for 30 min, the assay plates are washed once with DPBS using a Kalypsys washer/dispenser. The assay plates are then sealed and stored at 4 C before imaging. The fluorescence intensities (595 nm excitation, 615 nm emission for LipidTOX; 352 nm excitation, 461 nm emission for Hoechst 33342) are measured using an ImageXpress Micro Widefield High Content Screening System (Molecular Devices, Sunnyvale, CA, USA) with a 20x Plan Fluor objective. Images are acquired for one site in each well and analyzed with the MetaXpress software (Molecular Devices) using the Transfluor module. Several algorithmic outputs, such as pit count per well, pit count per cell, pit integrated intensity per well, and pit integrated intensity per cell, are used for quantitative image analysis for PLD.
row,Structure (SMILES),outcome
1,CCCCCCCCC(=O)NCc1ccc(O)c(OC)c1,inactive
2,Oc1cc(Cl)ccc1Oc1ccc(Cl)cc1Cl,inactive
3,COc1ccc(C(CN(C)C)C2(O)CCCCC2)cc1 (stereo not drawn),inactive
4,O=Cc1ccco1,inactive
5,CCN(CC)C(=O)/C(Cl)=C(\C)OP(=O)(OC)OC,inactive
6,CC(C)NC(C)C,inactive
7,NCc1cccnc1,inactive
8,CCCCCCCCOC(=O)c1ccccc1C(=O)OCCCCCCCC,inactive
9,C=C(C)[C@H]1Cc2c(ccc3c2O[C@@H]2COc4cc(OC)c(OC)cc4[C@@H]2C3=O)O1,inactive
10,COP(=S)(OC)Oc1cc(Cl)c(Cl)cc1Cl,inactive
11,ClC1C(Cl)C(Cl)C(Cl)C(Cl)C1Cl (stereo not drawn),inactive
12,Nc1ccc(Cl)cc1N,inactive
13,C#C[C@]1(O)CC[C@H]2[C@@H]3CCC4=CC(=O)CC[C@]4(C)[C@H]3CC[C@@]21C,inactive
14,Nc1ccncc1,inactive
15,CCOP(=S)(OCC)O/N=C(\C#N)c1ccccc1,inactive
16,CCC(C)(C)c1ccc(O)cc1,inactive
17,Oc1cc(Cl)c(Cl)cc1Cl,inactive
18,C[C@]12CCC(=O)C[C@@H]1CC[C@@H]1[C@@H]2CC[C@]2(C)[C@@H](O)CC[C@@H]12,inactive
19,O=c1oc2ccccc2c(O)c1C(CC(O)c1ccc(-c2ccc(Br)cc2)cc1)c1ccccc1 (stereo not drawn),inactive
20,CC1(C)C(C=C(Cl)Cl)C1C(=O)OC(C#N)c1cccc(Oc2ccccc2)c1 (stereo not drawn),inactive
21,CCOc1cc(C=O)ccc1O,inactive
22,O=C(Nc1ccc(Br)cc1)c1cc(Br)cc(Br)c1O,inactive
23,N[C@@H](Cc1ccc(N(CCCl)CCCl)cc1)C(=O)O,inactive
